The values that follow come from PubChem BioAssay (NCI).

The panel holds about 83,000 compounds, 20% with a hit somewhere; the sample as a whole holds those more often.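 How to read the values: 0–100, growth inhibition (40 = 60% inhibited); 0, no net growth; -100 to 0, cell death (-40 = 40% of starting cells died; -100 = all dead).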 Values without a mark were called inactive. The source made the active and inactive calls. The calls were made as follows: active = growth percent below 10; inactive = the rest.

What all share (assay): NCI-60 one-dose screen, 48 h (100 = growth as untreated, 0 = no growth, -100 = all killed)
For one test, the system named is COLO 205 colon. Conditions: 10 µM.
The next test relates to MALME-3M melanoma. Conditions: 10 µM unless noted.
The test system of a further test is HT29 colon. Conditions: 10 µM unless noted.
In the next test the test system is U251 CNS. Conditions: 10 µM unless noted.
Another test has as its system SK-MEL-2 melanoma. Conditions: 10 µM unless noted.
The subject of another test is UO-31 renal. Conditions: 10 µM unless noted.
For the next test, the system named is CAKI-1 renal. Conditions: 10 µM unless noted.
Another test deals with A498 renal. Conditions: 10 µM unless noted.
The test system of a further test is HL-60(TB) leukemia. Conditions: 10 µM unless noted.
A further test deals with OVCAR-8 ovarian. The following applies: 10 µM unless noted.
The test system of the next test is OVCAR-4 ovarian. The following applies: 10 µM unless noted.
For a further test, the system named is SK-OV-3 ovarian. Conditions: 10 µM unless noted.
A further test relates to HS 578T breast. Conditions: 10 µM unless noted.
The subject of the next test is T-47D breast. The following applies: 10 µM unless noted.
Another test concerns MDA-MB-435 melanoma. The following applies: 10 µM unless noted.
The subject of the next test is A549/ATCC NSCLC. Conditions: 10 µM unless noted.
The test system of another test is RXF 393 renal. Conditions: 10 µM unless noted.
The test system of a further test is UACC-257 melanoma. The following applies: 10 µM unless noted.
For a further test, the system named is SN12C renal. The following applies: 10 µM unless noted.
In the next test the test system is BT-549 breast. The following applies: 10 µM.

Take `CC(/C=N/N=C(N)N)=N\N=C(N)N`: the growth with COLO 205 colon was 55.4%; in the test with MALME-3M melanoma, 126%; in the test on HT29 colon it was 65.9%; with U251 CNS, 77.8%; in the test with SK-MEL-2 melanoma, -5.97% (active); in the test with UO-31 renal, 46.9%. The growth with CAKI-1 renal is 57.7%; in the test with A498 renal it was 83.9%; in the test with HL-60(TB) leukemia, 77.6%; with OVCAR-8 ovarian, 58.4%; in the test with OVCAR-4 ovarian, 66.3%; with SK-OV-3 ovarian, 84.9%. Also, the growth is 69.3% in the test with HS 578T breast, 40.8% in the test with T-47D breast and 89.2% in the test with MDA-MB-435 melanoma.
Regarding `CCCCCCCC(=O)OCC/C=C/C1OC1C1OC(=O)/C=C\C=C\c2nc(oc2C)/C=C(/C)CCC2OC2C1OC(=O)NC(C)=O` (stereo unspecified), the growth with A549/ATCC NSCLC was 5.19% (active); in the test on COLO 205 colon it was -90.3% (active); with MALME-3M melanoma, -12.4% (active); with RXF 393 renal, -58.3% (active); in the test with UACC-257 melanoma, 5.16% (active); with HT29 colon it was 4.62% (active). Further, the growth in the test with U251 CNS is -34.3% (active); in the test on SK-MEL-2 melanoma, -44.5% (active); in the test with SN12C renal, -99.9% (active); in the test on UO-31 renal it was 2.49% (active); in the test on CAKI-1 renal it was -6.91% (active); in the test on A498 renal, -82.5% (active). The growth in the test on OVCAR-8 ovarian is -79.1% (active); with OVCAR-4 ovarian, 8.12% (active); in the test on SK-OV-3 ovarian it was -38.5% (active); in the test with HS 578T breast, -1.2% (active); in the test on T-47D breast, -42.6% (active); in the test with BT-549 breast, -2.38% (active). In addition, the growth in the test with MDA-MB-435 melanoma is 3.24% (active).
On to `CC1(C)N=C(N)N=C(N)N1c1ccc(OCCCCNC(=O)Nc2cccc(S(=O)(=O)F)c2)c(Cl)c1`, for which the growth is 15.4% in the test on A549/ATCC NSCLC; 50.4% in the test with COLO 205 colon; 56.5% in the test on MALME-3M melanoma; 58.2% in the test with RXF 393 renal; 45.4% in the test with UACC-257 melanoma; 14.4% in the test with HT29 colon. Moreover, the growth is 15.6% in the test on U251 CNS; 81.2% in the test with SK-MEL-2 melanoma; 7.54% (active) in the test with SN12C renal; 90.1% with UO-31 renal; 96.6% with CAKI-1 renal; 90.3% in the test with A498 renal. In addition, the growth in the test on HL-60(TB) leukemia is 29.4%; with OVCAR-8 ovarian, 29.2%; in the test on OVCAR-4 ovarian, 97.1%; in the test on SK-OV-3 ovarian, 77.9%; in the test on T-47D breast it was 115%; in the test on BT-549 breast, 66.4%. For the same compound, the growth in the test on MDA-MB-435 melanoma is 20.1%.
Regarding `CC1(C)N=C(N)N=C(N)N1c1ccc(OCCCCNC(=O)c2ccc(S(=O)(=O)F)cc2)c(Cl)c1`, the growth in the test with A549/ATCC NSCLC was 51%; in the test on COLO 205 colon it was 61.7%; with MALME-3M melanoma, 71.3%; in the test on RXF 393 renal, 76.3%; in the test with UACC-257 melanoma it was 54.7%; in the test on HT29 colon, 27.6%. Further, the growth with U251 CNS was 57.2%; in the test on SK-MEL-2 melanoma, 82.4%; in the test with SN12C renal, 44.7%; in the test with UO-31 renal it was 77%; with CAKI-1 renal, 99.2%; in the test on A498 renal it was 105%. Moreover, the growth with HL-60(TB) leukemia was 36.2%; with OVCAR-8 ovarian, 32.7%; in the test on OVCAR-4 ovarian, 107%; with SK-OV-3 ovarian, 101%; in the test with T-47D breast, 104%; in the test on BT-549 breast, 79.5%. Moreover, the growth in the test with MDA-MB-435 melanoma was 30.6%.
For `C=CCN1C(=O)C(CC)(CCC(C)C)C(=O)NC1=S` (stereo unspecified), the growth in the test on A549/ATCC NSCLC is 98.7%; with COLO 205 colon, 108%; in the test on MALME-3M melanoma it was 96.1%; with RXF 393 renal it was 107%; with UACC-257 melanoma, 89.5%; with HT29 colon, 103%. Also, the growth is 97.3% in the test with U251 CNS; 117% with SK-MEL-2 melanoma; 86.4% in the test on UO-31 renal; 97.7% in the test with CAKI-1 renal; 112% with A498 renal; 101% with HL-60(TB) leukemia. The growth was 99.4% with OVCAR-8 ovarian; 106% in the test on OVCAR-4 ovarian; 100% with SK-OV-3 ovarian; 113% in the test on T-47D breast; 106% in the test on BT-549 breast; 101% in the test with MDA-MB-435 melanoma.
Consider `FC(F)=C(F)c1ccccc1`, for which the growth was 108% in the test on A549/ATCC NSCLC; 104% with COLO 205 colon; 101% in the test with MALME-3M melanoma; 112% in the test on RXF 393 renal; 116% with UACC-257 melanoma; 104% in the test on HT29 colon. Moreover, the growth in the test on U251 CNS is 103%; in the test with SK-MEL-2 melanoma, 98.5%; in the test on UO-31 renal, 83.7%; in the test with CAKI-1 renal, 109%; in the test with A498 renal, 100%; in the test on HL-60(TB) leukemia, 90.8%. Moreover, the growth in the test with OVCAR-8 ovarian is 104%; in the test with OVCAR-4 ovarian, 111%; in the test on SK-OV-3 ovarian, 97.5%; in the test on T-47D breast, 80.5%; with BT-549 breast, 96%; in the test with MDA-MB-435 melanoma, 104%.
In the case of `Cc1cc(NC(=O)NCCOc2ccc(N3C(N)=NC(N)=NC3(C)C)cc2Cl)ccc1S(=O)(=O)F`, the growth was 9.6% (active) with A549/ATCC NSCLC; 35.3% in the test on COLO 205 colon; 53.3% with MALME-3M melanoma; 53.8% in the test on RXF 393 renal; 32.2% in the test on UACC-257 melanoma; 9.65% (active) in the test on HT29 colon. Moreover, the growth with U251 CNS is 10.7%; in the test on SK-MEL-2 melanoma, 51.4%; with SN12C renal, 7.66% (active); in the test with UO-31 renal it was 81.6%; in the test on CAKI-1 renal it was 95.1%; with A498 renal it was 79.1%. Moreover, the growth with HL-60(TB) leukemia is 18.1%; in the test with OVCAR-8 ovarian, 25.3%; in the test with OVCAR-4 ovarian, 71.5%; in the test on SK-OV-3 ovarian, 55.4%; with T-47D breast, 50%; with BT-549 breast, 52.1%. For the same compound, the growth in the test with MDA-MB-435 melanoma is 18.8%.
In the case of `COC(=O)C1CC2c3ccccc3C1c1ccccc12` (stereo unspecified), the growth with A549/ATCC NSCLC was 98.2%; in the test with COLO 205 colon, 99.8%; with MALME-3M melanoma, 90.6%; in the test on RXF 393 renal it was 94.6%; in the test with UACC-257 melanoma, 97.8%; in the test on HT29 colon it was 106%. In addition, the growth in the test with U251 CNS is 101%; with SK-MEL-2 melanoma it was 103%; in the test with UO-31 renal, 83.6%; in the test with CAKI-1 renal, 76.5%; in the test with A498 renal it was 98.4%; with HL-60(TB) leukemia, 108%. Besides, the growth with OVCAR-8 ovarian was 101%; with OVCAR-4 ovarian, 106%; in the test with SK-OV-3 ovarian, 99.1%; with T-47D breast it was 102%; in the test with BT-549 breast it was 120%; in the test with MDA-MB-435 melanoma, 107%.
`CC1(C)N=C(N)N=C(N)N1c1ccc(CNC(=O)Nc2ccc(S(=O)(=O)F)c(Cl)c2)c(Cl)c1`: the growth in the test on A549/ATCC NSCLC was 10%; with COLO 205 colon it was 37.1%; in the test with MALME-3M melanoma, 54.5%; with RXF 393 renal it was 50.6%; in the test on UACC-257 melanoma, 23%; in the test on HT29 colon it was 7.61% (active). Moreover, the growth is 11.3% in the test on U251 CNS; 49.7% in the test with SK-MEL-2 melanoma; 17% in the test on SN12C renal; 88.2% with UO-31 renal; 61.3% with A498 renal; 21.8% with HL-60(TB) leukemia. Moreover, the growth in the test with OVCAR-4 ovarian is 68.8%; in the test with SK-OV-3 ovarian, 42.9%; in the test on T-47D breast, 60.3%; in the test with BT-549 breast, 48.6%.
